In the library only some 2.2% were active in any assay of this set; here they are far more common.
TDP43 rescue = inhibitors of TDP-43 toxicity in yeast. TDP-43 expressing yeast growth rescue, BacTiter-Glo, 24 h. Potency, µM (top dose mostly 46.1 µM), without a hit: at the top dose growth rescue (activation), most hits filed as activators. 410,000 tested, 1.8% active. AID 652104; also: % of control where 0% means no effect; nearly all actives have a fitted effect of over 50% in size
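Growth rescue of TDP-43-toxic yeast measured as ATP luminescence (BacTiter-Glo). Cells grown to mid-log in raffinose, induced in galactose at OD600=0.02, exposed to compound 24 hr at 30 deg C.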
aSyn rescue = inhibitors of alpha-synuclein toxicity in yeast | Yeast expressing alpha-synuclein, growth rescue, BacTiter-Glo, 24 h | Potency, µM (top dose mostly 46.1 µM), for the others: at the top dose growth rescue (activation), most hits filed as activators | 370,000 tested, 0.14% active | AID 652106; also: % of control where 0% means no effect; nearly all actives have a fitted effect of over 65% in size
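Galactose-induced alpha-syn yeast (OD600=0.02, raffinose-pregrown) + pinned cpd, 24 hr, 30 deg C; growth by BacTiter-Glo luminescence. Growth restoration scores as activation.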
Mito fusion yeast = mitochondrial division inhibition or fusion activation; S. cerevisiae fusion-defective mutant growth rescue, CellTiterGlo 48 h; Potency, µM (series often up to 46.1 µM), without a hit: at the highest dose growth rescue (activation), actives largely listed as activators; 320,000 tested, 0.23% active; also: % of control where 0% means no effect; nearly all actives have a fitted effect of over 45% in size
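Temperature-sensitive fusion-defective S. cerevisiae (e.g. fzo1-1, mgm1-5) were grown with compound in YPEG medium (3% ethanol, 3% glycerol) for 48 hours at 37C. Growth rescue was measured as viability by CellTiterGlo luminescence after 10 minutes at ambient.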
Abeta rescue = compounds reversing amyloid beta toxicity in yeast. 410,000 tested, 0.063% active. Potency, µM (series often up to 46.1 µM), usual class: activators. AID 1347071. yeast expressing A-beta42, growth rescue, OD600, 48 h; response scale: 0% DMSO, 100% iron-clioquinol control; also: nearly all actives have a fitted effect of over 55% in size
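Yeast A-beta toxicity model in growth medium with pinned compounds, 48 h at 30 C; growth read as absorbance at 600 nm. Normalized to FeCl3/clioquinol equimolar mix (positive) and DMSO (negative).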
FUS suppressor = rescues growth of FUS-expressing yeast. S. cerevisiae FUS-expressing, growth rescue, OD600, 24 h. Potency, µM (doses to about 76.6 µM), actives largely listed as activators. 390,000 tested, 0.24% active;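 also: plate controls were DMSO vehicle for no effect and reference control for full effect; nearly all actives have a fitted effect of over 55% in size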
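S. cerevisiae expressing FUS from galactose induction served as the toxicity model. Growth after 24hr at 30C, read as absorbance at 600 nm, indicates suppression of toxicity; compounds dosed at several concentrations.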
* hit, by the source's call; i = inactive; ? = inconclusive; . = not tested or not shown; [ ] = dose if it differs, or a comment. Calls follow the shape of the dose curve; as a rule, active = well fitted curve in the direction sought with a large enough effect; inconclusive = small, poorly fitted or top-dose-only effect, or another doubt; inactive = no such curve, though single readings can be large; an effect the other way counts as inactive or inconclusive. Potency is read from the fitted curve at half-maximal effect.

SMILES	TDP43 rescue	aSyn rescue	Mito fusion yeast	Abeta rescue	FUS suppressor
Cc1sc2ncnc(Sc3ccccc3C(=O)Nc3ccc(Br)cc3)c2c1C	-18%	6%	?	i	.
COc1cc(Cl)ccc1OCc1cc(C(=O)NCc2cc(C(C)C)no2)no1	11µM*	12%	4%	i	.
COc1cccc(CNc2nc3cc(-c4ccc(OC)cc4C)sc3c(=O)n2C)c1	20µM*	17%	.	i	i
O=[N+]([O-])c1ccccc1Oc1ccc(Cl)c2cccnc12	20µM*	?	2%	i	i
C/C(=C\C(=S)Nc1ccccc1)Nc1ccc2ccccc2c1	13µM*	-2%	1%	i	i
CC(C)(C)C(=O)Nc1nnc(COc2ccc(Cl)cc2)s1	11µM*	26%	7%	?	i
NC(=O)c1ccc2[nH]ccc2c1	.	2%	-6%	.	.
O=C(c1cc([N+](=O)[O-])ccc1Cl)N1CCN(c2ccccc2)CC1	7.9µM*	5%	5%	i	i
O=C(NCC1CCCO1)c1cc2c([nH]c3ccccc32)c(-c2cccc(Cl)c2)n1 (stereo not given)	20µM*	0%	6%	i	?
N/C(Cc1ccc(Cl)cc1Cl)=N\OC(=O)c1ccccc1F	-94%	-78%	0%	i	i
CC(C)OCCCNC(=O)CCCn1c(SCC(N)=O)nc2c(sc3ccccc32)c1=O	-5%	.	.	i	i
C=CCN1C(=O)[C@H](CC(=O)N2CCCC2)[C@@]2(C(=O)OCC)CCCC=C12	.	.	.	.	i
C[N+]1(CC(=O)c2ccc(O)c(O)c2)CCOCC1	.	2%	.	.	.
COc1ccc(S(=O)(=O)N2CCC(C(N)=O)(N3CCCCC3)CC2)cc1	7%	-1%	1%	i	i
Nc1n[nH]c(N)c1N=Nc1ccc(Cl)cc1	7%	-2%	-3%	i	.
C(=N\NCc1ccccc1)/c1ccc2ncccc2c1	13%	-15%	-6%	?	i
CCOC(=O)c1ccc(NS(=O)(=O)c2ccc(SC)cc2)cc1	?	20%	20µM*	i	?
CCOC(=O)C(C)NC(=O)C1CCN(c2ncnc3c2nc2n3CCCCC2)CC1 (stereo not given)	29%	.	.	i	i
O=C1CCC[C@@H]2Cc3[nH]c4c(Cl)ccc(Cl)c4c3[C@@H]3CCN1[C@H]23	28µM*	15%	2%	i	i
COc1cc(OC)c(/C=C/c2nccc3ccccc23)c(OC)c1	.	-10%	.	.	.
NCCCN(Cc1ccc(Cl)c(Cl)c1)c1ccccn1	.	-1%	.	.	.
Cc1ccccc1C(=O)Nc1ccc2nc(Nc3cccc(C(F)(F)F)c3)cc(C)c2c1	18µM*	.	.	i	i
N#C/C(=C\c1ccc(-c2cc(Cl)ccc2Cl)o1)C(=O)Nc1cccc2ncccc12	.	2%	-57%	.	.
Cc1ccc(CNC(=O)c2ccc(N3CCC4(CC3)CC(c3ccccc3)=NO4)c(NC(=O)c3ccco3)c2)cc1	21%	-2%	-2%	i	18µM*
S=C(NCc1ccccc1)Nc1ccc2ccccc2c1	?	2%	-9%	?	i
SMILES	TDP43 rescue	aSyn rescue	Mito fusion yeast	Abeta rescue	FUS suppressor
Cn1c2ccccc2c2ncn(CCCN3CCOCC3)c(=O)c21	6%	-3%	-5%	i	i
CS(=O)(=O)Nc1ccccc1Oc1ccccc1	12%	2%	-3%	i	i
CSc1nc(S(=O)(=O)c2ccc(C)cc2)c(Cl)s1	13µM*	1%	0%	i	i
COc1ccc(C)cc1NC(=O)c1ccc2c(c1)OCO2	13µM*	10%	4%	i	i
Fc1ccc([C@@H]2Nc3ccccc3[C@@H]3C=CC[C@@H]32)cc1	11%[9.22 µM]	.	.	13µM*	i
O=C(Nc1ccc(Cl)c(Cl)c1)N1N=CCC1c1ccccc1 (stereo not given)	22µM*	-16%	6%	i	?
CCCCSc1nsc(NC(C)=O)n1	13µM*	.	3%	i	i
O=C(O)c1ccc(/C=C2\COc3ccccc3C2=O)cc1	11µM*	?	-19%	i	i
COc1ccc(/C=C2\C(=O)ON=C2c2ccccc2)cc1OC	?	?	-4%	i	i
CCOC(=O)c1c(N)sc2c1CCC(CC)C2 (stereo not given)	10%	7%	6%	?	i
O=[N+]([O-])c1ccc(Cl)c2cccnc12	-18%[0.397 µM]	1%	-3%	i	i
Cc1ccc(-c2cc(C(=O)N3CCN(c4ccccc4O)CC3)c3ccccc3n2)cc1	21%	-5%	19%	i	i
CC(=O)C(C(c1ccccc1)c1c[nH]c2ccccc12)[N+](=O)[O-] (stereo not given)	13µM*	?	11%	?	i
COc1ccc(OCC(=O)N2CCN(c3nnc(-c4ccc(C)cc4)c4ccccc34)CC2)cc1	22µM*	3%	18%	i	i
CN1CCc2c(c3cnc4cc(Cl)ccc4c3n2C)C1	.	9%	.	.	.
Cc1cn(C)c(CC(=O)N2CCN(c3cccc(C(F)(F)F)c3)CC2)c1C(=O)O	9%	.	.	i	i
CCc1nonc1NC(=O)COc1ccc(Cl)c(C)c1	20%	-5%	9%	i	i
CCCCCCCCN1CCS(=O)(=O)N(Cc2ccc(F)cc2)C(C(=O)OC)C1 (stereo not given)	.	.	.	.	i
Cc1ccc(-n2ncc(C(=O)NCCCN3CCN(C)CC3)c2C2CCN(C(=O)OC(C)(C)C)CC2)cc1	3%	.	.	i	i
O=[N+]([O-])c1cc([N+](=O)[O-])c2cccnc2c1Oc1ccccc1O	2µM*	4%	-8%	i	.
O=C(CN1C(=O)COc2ccc(S(=O)(=O)N3CCCC3)cc21)NCCc1ccc(Cl)cc1	-4%	.	.	i	i
CC(=O)c1cccc(Nc2ccc(Br)cc2)c1	14µM*	-13%	.	i	i
CCOc1ccc(NC(=O)NC(C)c2c(-n3cccc3)sc3c2CCN(CC)C3)cc1 (stereo not given)	11%	.	.	i	i
O=[N+]([O-])c1cc(C(F)(F)F)ccc1NCCc1c[nH]c2ccc(O)cc12	6%	17%	?	i	i
COc1ccc(CCNC(=O)c2ccc3c(Cl)c4c(nc3c2)CCCC4)cc1OC	0%	.	.	i	i
Cc1ccccc1Nc1c(-c2ccccn2)nc2c(C)cccn12	-9%	-10%	-10%	11µM*	i
NC(=S)N/N=C/c1ccc(-n2nncc2-c2ccc(Cl)cc2)cc1	-2%	-8%	22µM*	i	i

Screening data: PubChem, National Center for Advancing Translational Sciences (NCATS)
